Screen size: about 1,900 compounds; fewer than 10 were called active. Another 20% or so got no clear call; they are omitted.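 Rule for the calls: active = compound lowering the normal-ribosome reporter at least twice as much as the humanized-ribosome reporter, growth loss under a set limit; inconclusive = no clear call, values can overlap the other calls; inactive = the rest.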 Not all results are given here.
Assay: E. coli growth inhibition, wild-type GFP versus h24 humanized RFP strain, dose response, h24 mutant RFP vs wild-type GFP, cherry-pick (AID 977628)
Details: E. coli WT GFP strain growth, fluorescence, 24 h; series mostly up to 50 µM; activity change, negative = inhibition: at the top concentration

| SMILES | activity change, negative = inhibition |
| --- | --- |
| CCn1c(NC(=O)c2nn(C)cc2Br)nc2ccccc21 | -2.68 (inactive) |
| Cc1ccc(C(=O)NCC(=O)OCC(=O)Nc2cccc(S(=O)(=O)N3CCCC3)c2)cc1C | -14.5 (inactive) |
| O=C(NCCc1ccccc1)c1cccc(NC(=O)c2ccccc2)c1 | -14 (inactive) |
| CNC(=O)c1ccsc1NC(=O)c1ccc(S(=O)(=O)N2CCc3ccccc32)cc1 | -16.9 (inactive) |
| O=C(N[C@@H](Cc1ccccc1)C(=O)OCc1ccccc1)c1nc[nH]c1C(=O)NC1CCNCC1 | -13.3 (inactive) |
| COc1ccccc1N1CCN(Cc2ccc(OC)c3ccccc23)CC1 | -11.9 (inactive) |
| Cc1n[nH]c(C)c1S(=O)(=O)N1CCCC(C(=O)Nc2ccc(Br)cc2)C1 (stereo not drawn) | -11.2 (inactive) |
| COc1ccccc1CC(=O)NCCc1c[nH]c2ccccc12 | -8.31 (inactive) |
| CC(=O)Nc1ccc(CNc2nc(NCCN(C)C)nc3cc(-c4ccccc4)sc23)cc1 | 3.84 (inactive) |
| CC1CCCC(NC(=O)COC(=O)[C@@H]2CC(O)CN2S(=O)(=O)c2ccc3c(c2)OCCO3)C1C (stereo partly drawn) | -10.7 (inactive) |
| CCc1cc2cc(OC)ccc2nc1SCC(=O)Nc1cc(OC)c(OC)cc1C(=O)O | -9.76 (inactive) |
| Cc1ccc2c(N)c(C(=O)c3ccccc3)sc2n1 | -5.41 (inactive) |
| COc1ccc(C2=NN(C(=O)c3cccnc3)C(c3ccccc3)C2)cc1 (stereo not drawn) | -5.27 (inactive) |
| Cc1ccc(-c2c[n+](CC(=O)Nc3ccccc3)c3n2CCC3)cc1 | -6.55 (inactive) |
| Cc1ccc(OCCCC(=O)NC(C)c2ccccc2)c(C)c1 (stereo not drawn) | -8.4 (inactive) |
| O=C(NCc1ccc2c(c1)OCO2)c1sccc1Br | -4.39 (inactive) |
| Cc1cccc(NC(=O)c2nc(S(=O)(=O)Cc3ccccc3)ncc2Cl)c1 | 6.25 (inactive) |
| Cn1cc(CCC(=O)NCc2ccc3c(c2)OCO3)c2ccccc21 | -5.07 (inactive) |
| Cc1ccc(S(=O)(=O)NC(C)C(=O)NCc2ccc(Cl)cc2)cc1 (stereo not drawn) | -9.27 (inactive) |
| CCc1c(N=O)c(-c2ccccc2)n(O)[n+]1[O-] | -8.37 (inactive) |
| COc1ccc2c(c1)c1ncn(Cc3ccccn3)c(=O)c1n2C | -10.3 (inactive) |
| O=C(c1cccc(F)c1)N1CCN(c2ccc([N+](=O)[O-])c3cccnc23)CC1 | -8.81 (inactive) |
| C[C@@H]1CN([C@@H](C)CO)C(=O)c2cc(NS(=O)(=O)c3ccccc3)ccc2O[C@@H]1CN(C)Cc1ccc(C(=O)Nc2ccccc2N)cc1 | 1.48 (inactive) |
